PubChem BioAssay (EPA / NIEHS)
The source made the active and inactive calls. Rule for the calls: active = hit-call score of the fitted dose curve at least 0.9, where 1 is the maximum; inactive = score below 0.9.

Experiment: ATG_Ets_CIS: Attagene CIS-FACTORIAL HepG2 Assay for human Erythroblast Transformation Specific (ETS) (AID 2282941)
Conditions: HepG2 ETS cis-reporter transcription, actives raise or lower the signal
Protocol: ATG_CIS is a cell-based, multiplexed-readout assay that uses HepG2, a human liver cell line, with measurements taken at 24 hours after chemical dosing in a 24-well plate.ATG_Ets_CIS is one of 52 assay component(s) measured or calculated from the ATG_CIS assay. It is designed to make measurements of mRNA induction, a form of inducible reporter, as detected with fluorescence intensity signals by Reverse transcription polymerase chain reaction (RT-PCR) and Capillary electrophoresis technology.Data from the assay component ATG_Ets_CIS was analyzed into 1 assay endpoint. This assay endpoint, ATG_Ets_CIS, was analyzed with bidirectional fitting relative to DMSO as the negative control and baseline of activity. Using a type of inducible reporter, measures of mRNA for gain or loss-of-signal activity can be used to understand the reporter gene at the transcription factor-level as they relate to the gene ETS1. Furthermore, this assay endpoint can be referred to as a primary readout, because this assay has produced multiple assay endpoints where this one serves a reporter gene function. To generalize the intended target to other relatable targets, this assay endpoint is annotated to the dna binding intended target family, where the subfamily is winged helix-turn-helix.
Human liver HepG2 cells are transiently transfected with multiple reporter transcription units (MRTUs) in 6-well plates using FuGene 6 reagent (Roche; 3 ml FuGene/1 mg DNA). The MRTU constructs are regulated by a cis-regulating element (promoter). […] A major difference between the CIS and TRANS system is that in CIS activities of endogenous TFs are measured, whereas the TRANS assay evaluates changes in activities of exogenous, chimeric NR-Gal4 proteins. […] At the end of 24 hour incubation, total RNA was isolated using TriZol reagent (Invitrogen). The isolated RNA is then reverse-transcribed using oligo(dT) primer and Mo-MLV reverse transcriptase (Invitrogen) with DNAse I (Ambion) treatment for 30 min. The one-tenth of the produced cDNA was amplified by PCR using Taq DNA polymerase (Invitrogen) and two reporter sequence-specific primers. The PCR products were fluorescently labeled by primer extension with 6-arboxyfluorescein (6-FAM) 5'-labeled reporter sequence-specific primer (2 min at 95 C, 20 s at 68 C and 10 min at 72 C) and these products were digested with 5U of HpaI (New England Biolabs) for 2h at 37 C. The fragments were purified using Qiaquick PCR columns (Qiagen), analyzed on an ABI 3130xL genetic analyzer (Applied Biosystems) with peak positions identified by using a set of X-rhodamine (ROX)-labeled MapMarker1000 molecular weight standards (BioVentures). The raw capillary electrophoresis data was processed using Attagraph software (Attagene).

For `CCCCCCCCCCCCCCCCOS(=O)(=O)O`, which outcome is on record?
Its outcome is “inactive”.

For `O=c1[nH]cnc2c1ncn2[C@H]1CC[C@@H](CO)O1`, which outcome is on record?
The outcome was “inactive”.

For `CCCOc1ccc(S(=O)(=O)N2CCN(CC)CC2)cc1-c1nc2c(CC)n(Cc3ccccn3)nc2c(=O)[nH]1`, which outcome is on record?
The outcome was “inactive”.

Which outcome does the source give for `CCCC(CCC)C(=O)O` here?
Its outcome is “inactive”.

Which outcome does the source give for `O=C(O)c1ccc2c(c1)nc(C(=O)NC1CCN(C3CC3)CC1)n2Cc1cc(-c2ccc(Cl)s2)on1` here?
Its outcome is “inactive”.

For `C[C@]12C=CC(=O)C=C1CC[C@H]1[C@@H]3C[C@@H](O)[C@](O)(C(=O)CO)[C@@]3(C)C[C@H](O)[C@@]12F`, which outcome is on record?
Its outcome is “inactive”.

Which outcome does the source give for `O=C(O)c1cccc(C[C@@H]2COc3ccc(OCc4nc5cc(F)ccc5s4)cc3[C@@H]2O)c1` here?
The outcome was “inactive”.

Which outcome does the source give for `CCCCCCCCN(C)C` here?
The outcome was “inactive”.

With `O=C(NO)C1(NS(=O)(=O)c2ccc(Oc3ccc(F)cc3)cc2)CCOCC1` as the molecule, how does the outcome read?
The outcome was “inactive”.

With `O=C(O)CO` as the molecule, how does the outcome read?
Its outcome is “inactive”.

Which outcome does the source give for `c1ccc2cc3ccccc3cc2c1` here?
Its outcome is “inactive”.

For `O=C(O)c1cccc(C(=O)O)c1`, which outcome is on record?
The outcome was “inactive”.

For `FC(F)C(F)(F)COCC1CO1` (stereo not given), which outcome is on record?
Its outcome is “inactive”.

For `FC(F)(F)C(F)(F)C(F)(F)C(F)(F)C(F)(F)C(F)(F)I`, which outcome is on record?
The outcome was “inactive”.

With `OC[C@H]1O[C@@](CO)(O[C@H]2O[C@H](CO)[C@@H](O)[C@H](O)[C@H]2O)[C@@H](O)[C@@H]1O` as the molecule, how does the outcome read?
The outcome was “inactive”.

With `CCCCCCCC/C=C\CCCCCCCC(=O)OC[C@@H](O)[C@H]1OC[C@H](O)[C@H]1O` as the molecule, how does the outcome read?
The outcome was “inactive”.

Which outcome does the source give for `Cc1ncc([C@@H](CCCCCCc2ccc3c(n2)NCCC3)CC(=O)O)cn1` here?
The outcome was “inactive”.

With `O=S(=O)(O)CCC(F)(F)C(F)(F)C(F)(F)C(F)(F)C(F)(F)C(F)(F)F` as the molecule, how does the outcome read?
The outcome was “inactive”.

For `OC(CCl)CCl`, which outcome is on record?
The outcome was “inactive”.

Which outcome does the source give for `Cc1nc(-c2ccccn2)ncc1C(=O)Nn1cc(C)c2cc(F)ccc21` here?
Its outcome is “inactive”.

With `COCc1nnc(-c2ccc[n+]([O-])c2)n1-c1c(Cl)c(Cl)cc2[nH]c(=O)c(=O)[nH]c12` as the molecule, how does the outcome read?
The outcome was “inactive”.

With `Cn1c(=O)c2[nH]cnc2n(C)c1=O` as the molecule, how does the outcome read?
The outcome was “inactive”.

Which outcome does the source give for `FC(F)=C(F)C(F)(F)C(F)(F)C(F)(F)C(F)(F)C(F)(F)C(F)(F)F` here?
Its outcome is “inactive”.

With `OCc1ccccc1` as the molecule, how does the outcome read?
The outcome was “inactive”.

With `NC(=O)N(O)[C@@H]1COc2cc(OCc3ccccc3)ccc21` as the molecule, how does the outcome read?
The outcome was “inactive”.

Which outcome does the source give for `NNC(=O)c1ccncc1` here?
The outcome was “inactive”.

With `NC(=O)NN=Cc1ccc([N+](=O)[O-])o1` as the molecule, how does the outcome read?
The outcome was “inactive”.

With `CCOC(N)=O` as the molecule, how does the outcome read?
The outcome was “inactive”.

For `C=CCc1cc(S(=O)(=O)c2ccc(O)c(CC=C)c2)ccc1O`, which outcome is on record?
The outcome was “inactive”.

Which outcome does the source give for `O=C(O)[C@H](O)[C@@H](O)C(=O)O` here?
The outcome was “inactive”.

For `c1ccc2ncccc2c1`, which outcome is on record?
Its outcome is “inactive”.

With `Cn1cc[nH]c1=S` as the molecule, how does the outcome read?
Its outcome is “inactive”.

With `OCc1c[nH]c2ccccc12` as the molecule, how does the outcome read?
The outcome was “inactive”.

Which outcome does the source give for `CCCCCOC(C)=O` here?
The outcome was “inactive”.

For `O=S1(=O)CCCO1`, which outcome is on record?
Its outcome is “inactive”.

With `C[C@@H](Oc1ccc(CNC(=O)c2cccnc2Oc2ccc3c(c2)OCO3)c(F)c1)C(=O)O` as the molecule, how does the outcome read?
The outcome was “inactive”.

Which outcome does the source give for `C=CN1CCCC1=O` here?
Its outcome is “inactive”.

For `CC(C)C(=O)Nc1ccc([N+](=O)[O-])c(C(F)(F)F)c1`, which outcome is on record?
The outcome was “inactive”.

Which outcome does the source give for `c1ccc2c(c1)-c1cccc3c1c-2cc1ccccc13` here?
Its outcome is “inactive”.

Which outcome does the source give for `Nc1ccn([C@@H]2O[C@H](CO)[C@@H](O)[C@@H]2O)c(=O)n1` here?
The outcome was “inactive”.
